Measurements: PubChem BioAssay
Active and inactive are the calls of the source.

How the values were obtained:
[1] = tested on: Plasmodium falciparum Sir2 (PF13_0152, Sir2A); assay: Plasmodium falciparum Sir2A binding compounds – biochemical, small-molecule microarray, 635 nm fluorescence, primary screen (AID 1098); details: fluorescence 635 nm, higher = more signal;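 note: score merges spot fluorescence intensity with its signal-to-noise ratio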
[2] = probe aDKK1 binding to arrayed compounds – biochemical, biotinylated probe, 635/667 nm fluorescence, primary screen (AID 1099); details: small-molecule microarray, higher = more signal;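 note: score merges 667nm spot fluorescence with signal to noise across triplicate slides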
[3] = probe aCHRDL2 binding to arrayed compounds – biochemical, biotinylated probe, 635/667 nm fluorescence, primary screen (AID 1100); details: small-molecule microarray, higher = more signal
[4] = change in splice reporter luminescence, either direction, cell-based, HEK293, spliceosome inhibition project, primary screen (AID 1101); details: HEK293 splicing luciferase reporter, 24 h, higher = more signal, called active from +8 up or from −8 down;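 note: HEK293 cells carrying a splicing-competent luciferase reporter gene; test concentration not given here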
[5] = biological target: Fibroblast growth factor 10 (Homo sapiens) (UniProt O15520); assay: compounds binding fibroblast growth factor 10 – biochemical, small-molecule microarray, 635 nm fluorescence, primary screen (AID 1102); details: FGF10 binding, fluorescence 635 nm, higher = more signal
Chain of Fibroblast growth factor 10 (Homo sapiens) (O15520 whole entry, looked up): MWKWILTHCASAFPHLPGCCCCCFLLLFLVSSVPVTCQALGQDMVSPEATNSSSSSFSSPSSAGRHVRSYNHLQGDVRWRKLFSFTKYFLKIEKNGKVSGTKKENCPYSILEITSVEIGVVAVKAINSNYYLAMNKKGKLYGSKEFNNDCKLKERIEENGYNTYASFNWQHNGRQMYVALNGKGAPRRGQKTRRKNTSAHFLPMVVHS

[6] = tested on: glycogen synthase kinase-3 (GSK3A per assay name; protocol says GSK3B); assay: compounds binding glycogen synthase kinase-3 – biochemical, small-molecule microarray, 635 nm fluorescence, GSK3A, primary screen (AID 1103); details: fluorescence 635 nm, higher = more signal; note: the record names both GSK3A and GSK3B
[7] = biological target: Epidermal growth factor receptor (Homo sapiens) (UniProt P00533); assay: compounds binding epidermal growth factor receptor – biochemical, small-molecule microarray, 635 nm fluorescence, primary screen (AID 1104); details: EGFR binding, higher = more signal;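 note: score merges 667 nm emission intensity with spot signal to noise over triplicate slides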
Chain of Epidermal growth factor receptor (Homo sapiens) (P00533 whole entry, looked up): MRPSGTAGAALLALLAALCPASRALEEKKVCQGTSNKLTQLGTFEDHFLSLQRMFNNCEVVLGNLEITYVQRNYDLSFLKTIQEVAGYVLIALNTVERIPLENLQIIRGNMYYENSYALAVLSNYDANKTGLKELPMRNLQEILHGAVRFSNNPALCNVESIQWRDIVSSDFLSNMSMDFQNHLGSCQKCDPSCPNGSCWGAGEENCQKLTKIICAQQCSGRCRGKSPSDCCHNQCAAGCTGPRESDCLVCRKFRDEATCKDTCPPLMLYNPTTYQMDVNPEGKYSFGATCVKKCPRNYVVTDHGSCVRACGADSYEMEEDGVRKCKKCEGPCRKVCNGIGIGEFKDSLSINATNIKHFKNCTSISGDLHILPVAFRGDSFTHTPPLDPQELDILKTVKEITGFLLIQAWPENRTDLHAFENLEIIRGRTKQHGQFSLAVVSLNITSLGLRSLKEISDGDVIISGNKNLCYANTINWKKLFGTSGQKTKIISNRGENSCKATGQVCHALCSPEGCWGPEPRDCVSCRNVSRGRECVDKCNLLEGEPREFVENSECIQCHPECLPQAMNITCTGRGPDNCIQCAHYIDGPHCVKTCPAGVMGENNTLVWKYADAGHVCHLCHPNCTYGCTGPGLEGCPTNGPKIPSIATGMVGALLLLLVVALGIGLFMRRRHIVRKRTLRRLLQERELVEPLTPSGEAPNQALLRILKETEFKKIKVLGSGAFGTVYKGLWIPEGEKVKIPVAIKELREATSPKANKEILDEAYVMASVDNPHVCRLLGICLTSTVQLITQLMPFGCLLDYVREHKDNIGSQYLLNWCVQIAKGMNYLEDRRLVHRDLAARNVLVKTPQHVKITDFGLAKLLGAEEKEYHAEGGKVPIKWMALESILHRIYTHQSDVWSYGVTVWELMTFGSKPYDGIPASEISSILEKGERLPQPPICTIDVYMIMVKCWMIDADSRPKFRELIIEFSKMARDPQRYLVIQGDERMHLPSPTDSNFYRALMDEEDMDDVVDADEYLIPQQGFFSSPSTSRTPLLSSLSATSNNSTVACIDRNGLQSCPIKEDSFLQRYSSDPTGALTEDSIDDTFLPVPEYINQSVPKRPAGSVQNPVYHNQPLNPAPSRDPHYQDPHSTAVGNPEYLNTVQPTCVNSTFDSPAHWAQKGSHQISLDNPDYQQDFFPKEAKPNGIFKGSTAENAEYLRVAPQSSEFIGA

[8] = biological target: Follistatin-related protein 3 (Homo sapiens) (UniProt O95633); assay: compounds binding follistatin-related protein 3 – biochemical, small-molecule microarray, 635 nm fluorescence, primary screen (AID 1105); details: FSTL3 binding, higher = more signal;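 note: score merges emission near 667 nm and signal to noise per printed spot across three slides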
Chain of Follistatin-related protein 3 (Homo sapiens) (O95633 whole entry, looked up): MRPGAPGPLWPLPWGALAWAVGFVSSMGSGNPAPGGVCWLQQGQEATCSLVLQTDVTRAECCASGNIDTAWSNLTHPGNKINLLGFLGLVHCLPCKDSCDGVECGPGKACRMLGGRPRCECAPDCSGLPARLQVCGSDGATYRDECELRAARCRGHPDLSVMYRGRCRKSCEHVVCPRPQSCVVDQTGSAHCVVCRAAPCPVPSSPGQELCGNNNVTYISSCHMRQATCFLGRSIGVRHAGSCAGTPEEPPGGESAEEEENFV

[9] = biological target: Dickkopf-related protein 1 (Homo sapiens) (UniProt O94907); assay: small molecules binding DKK1 protein – biochemical, small-molecule microarray, 635 nm fluorescence scan, primary screen (AID 1106); details: higher = more signal;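 note: score merges emission near 667 nm with signal to noise over three replicate slides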
Chain of Dickkopf-related protein 1 (Homo sapiens) (O94907 whole entry, looked up): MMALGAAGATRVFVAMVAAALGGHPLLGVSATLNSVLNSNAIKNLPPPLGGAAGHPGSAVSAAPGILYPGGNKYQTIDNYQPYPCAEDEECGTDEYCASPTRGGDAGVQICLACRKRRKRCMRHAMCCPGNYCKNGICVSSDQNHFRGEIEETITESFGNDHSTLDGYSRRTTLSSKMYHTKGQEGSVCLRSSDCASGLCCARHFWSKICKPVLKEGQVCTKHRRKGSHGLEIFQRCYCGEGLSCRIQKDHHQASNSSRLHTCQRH

[10] = tested on: Inhibin beta A chain (activin A); assay: small molecules binding activin A – biochemical, small-molecule microarray, 635 nm fluorescence scan, primary screen (AID 1107); details: INHBA, higher = more signal;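 note: mouse activin A protein probed at 4.33 µg/mL on printed slides; score merges bound-protein fluorescence near 667 nm with spot signal-to-noise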
[11] = tested on: Human papillomavirus type 1a protein E7 (residues 44-93); assay: small molecules binding HPV E7 44-93 – biochemical, small-molecule microarray, residues 44-93, 635 nm fluorescence, primary screen (AID 1108); details: fluorescence 635 nm, higher = more signal;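 note: E7 fragment applied at 1 µg/mL in TBST for 1 h at 4 C; score combines spot fluorescence with its signal to noise ratio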
[12] = hepatitis C replication reporter changes, two-sided – Huh7 cells, luciferase reporter, HCV replication inhibitor project, primary screen (AID 1109); details: Huh7 HCV replicon luciferase reporter, 48 h; higher = more signal;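 note: huh7 hepatoma cells harbouring a luciferase neomycin HCV replicon reporter; luciferase luminescence as measure of HCV replicon replication; test concentration not given here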
[13] = biological target: Left-right determination factor 2 (Homo sapiens) (UniProt O00292); assay: small molecules binding LEFTY2 protein – biochemical, small-molecule microarray, 635 nm fluorescence scan, primary screen (AID 1110); details: higher = more signal
Chain of Left-right determination factor 2 (Homo sapiens) (O00292 whole entry, looked up): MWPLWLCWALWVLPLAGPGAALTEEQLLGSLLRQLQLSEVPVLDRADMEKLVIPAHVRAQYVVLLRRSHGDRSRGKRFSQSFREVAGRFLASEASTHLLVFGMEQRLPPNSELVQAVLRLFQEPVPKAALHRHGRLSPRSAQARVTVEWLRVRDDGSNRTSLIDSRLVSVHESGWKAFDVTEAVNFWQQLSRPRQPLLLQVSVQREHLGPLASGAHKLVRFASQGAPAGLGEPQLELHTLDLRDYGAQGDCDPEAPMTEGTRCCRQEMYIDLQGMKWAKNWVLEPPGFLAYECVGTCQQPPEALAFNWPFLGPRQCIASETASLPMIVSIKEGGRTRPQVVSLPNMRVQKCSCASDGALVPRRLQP

[14] = biological target: Calmodulin-1 (Homo sapiens) (UniProt P0DP23); assay: small molecules binding calmodulin-1 with EGTA – biochemical, small-molecule microarray, Cy5-labelled CALM1, profiling panel (AID 1111); details: Cy5-CALM1 binding fluorescence, higher = more signal;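 note: labelled calmodulin applied in Tris saline Tween buffer holding calcium plus EGTA and DTT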
[15] = biological target: Calmodulin-1 (Homo sapiens) (UniProt P0DP23); assay: small molecules binding Ca-loaded calmodulin-1 – biochemical, small-molecule microarray, Cy5-labelled CALM1, plus calcium, artefact control for SMM control-protein annotation, profiling panel (AID 1112); details: Cy5-CALM1 binding fluorescence, higher = more signal;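 note: score merges spot fluorescence with signal to noise from triplicate slides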
[16] = probe aWnt5a binding to arrayed compounds – biochemical, biotinylated probe, 635/667 nm fluorescence, primary screen (AID 1113); details: small-molecule microarray, higher = more signal;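 note: score merges 667 nm fluorescence intensity with signal-to-noise per printed feature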
[17] = probe aShh binding to arrayed compounds – biochemical, biotinylated probe, 635/667 nm fluorescence, primary screen (AID 1114); details: small-molecule microarray, higher = more signal;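 note: probe is biotin-labelled aShh protein from a stem cell growth factor screen; measures binding of labelled protein to compounds printed on the slide; score merges feature fluorescence at 667 nm with signal-to-noise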
[18] = probe aNog binding to arrayed compounds – biochemical, biotinylated probe, 635/667 nm fluorescence, primary screen (AID 1115); details: small-molecule microarray, higher = more signal;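 note: probe is biotinylated aNog protein used at 0.15 µg/mL for 1 h at 4 C; z-score combines 667 nm fluorescence of each spot with its signal to noise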
[19] = biological target: Torsin-1A-interacting protein 1 (Homo sapiens) (UniProt Q5JTV8); assay: compound microarray binding of lysate hLAP1 – cell lysate, small-molecule microarray, COS7 lysate, 635/667 nm fluorescence, primary screen (AID 1116); details: 635 nm fluorescence, higher = more signal
Chain of Torsin-1A-interacting protein 1 (Homo sapiens) (Q5JTV8 whole entry, looked up): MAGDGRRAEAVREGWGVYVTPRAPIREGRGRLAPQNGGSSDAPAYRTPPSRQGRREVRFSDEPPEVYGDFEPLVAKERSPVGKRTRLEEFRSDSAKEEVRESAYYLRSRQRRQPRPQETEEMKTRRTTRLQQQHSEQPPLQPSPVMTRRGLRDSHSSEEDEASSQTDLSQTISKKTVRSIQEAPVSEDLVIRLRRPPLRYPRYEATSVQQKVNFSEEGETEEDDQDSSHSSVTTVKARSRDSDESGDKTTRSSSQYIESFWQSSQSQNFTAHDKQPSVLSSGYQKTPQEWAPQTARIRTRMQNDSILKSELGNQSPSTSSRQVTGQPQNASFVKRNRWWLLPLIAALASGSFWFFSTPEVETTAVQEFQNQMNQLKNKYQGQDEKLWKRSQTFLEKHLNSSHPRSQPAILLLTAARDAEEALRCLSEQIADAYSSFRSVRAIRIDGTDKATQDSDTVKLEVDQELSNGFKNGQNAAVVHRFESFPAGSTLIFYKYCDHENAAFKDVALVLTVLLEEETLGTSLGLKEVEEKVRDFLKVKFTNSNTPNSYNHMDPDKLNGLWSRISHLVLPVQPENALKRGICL

[20] = biological target: Alpha-bungarotoxin (Bungarus multicinctus) (UniProt P60615); assay: compounds binding labelled alpha-BTX control protein – biochemical, small-molecule microarray, Alexa647 label, 635/667 nm fluorescence, artefact control for SMM control protein annotation, profiling panel (AID 1117); details: alpha-BTX-A647 binding fluorescence, higher = more signal
Chain of Alpha-bungarotoxin (Bungarus multicinctus) (P60615 whole entry, looked up): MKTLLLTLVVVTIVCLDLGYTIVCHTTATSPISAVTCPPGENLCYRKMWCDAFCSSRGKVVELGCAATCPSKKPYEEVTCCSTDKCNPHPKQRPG

Compound | composite z-score [1] | composite z-score [2] | composite z-score [3] | z-score [4] | composite z-score [5] | composite z-score [6] | composite z-score [7] | composite z-score [8] | composite z-score [9] | composite z-score [10] | composite z-score [11] | z-score [12] | composite z-score [13] | composite z-score [14] | composite z-score [15] | composite z-score [16] | composite z-score [17] | composite z-score [18] | composite z-score [19] | composite z-score [20]
[N-]=[N+]=Nc1ccccc1C[C@@]1(C(=O)N2CCOCC2)N=C(c2ccc(OCCCO)cc2)O[C@@H]1c1ccccc1N=[N+]=[N-] | 0.668 | 1.35 | 1.13 | 0.144 (inactive) | 0.997 | 1.29 | 0.215 | 1.28 | 0.444 | 0.937 | 0.457 | -2.29 | 0.095 | 1.04 | 0.804 | -0.0398 | 0.102 | 0.293 | 0.842 | 2
C[N+](C)(C)CCCC[C@@H]1NC(=O)[C@H]2C[C@@H](C(=O)NCc3ccc(F)cc3)[C@@H](c3cccc(OCCO)c3)N2C1=O | 0.459 | 0.0243 | 0.479 | -0.178 (inactive) | 0.988 | 0.519 | 0.139 | 0.954 | 0.885 | -0.7 | 0.276 | 0.328 | 0.503 | 0.884 | 0.869 | -0.0522 | -0.0904 | 0.0519 | 1.42 | 1.15
C=C(CCCC)/C(=C/C[C@H](OC(=O)c1ccncc1)c1cccc(OCCO)c1)c1cc(C(=O)OC)ccc1OC | 0.169 | -0.166 | -0.0107 | -1.37 (inactive) | 1.04 | 0.174 | -0.218 | 0.611 | 0.347 | 0.868 | 0.799 | -2.61 | 0.385 | 0.267 | -0.784 | 0.0394 | 0.14 | -0.226 | 0.516 | 0.582
Cc1ccccc1C(O)C1C=CC2C(=O)N(c3ccccc3)C(=O)C2N1Nc1ccc(C#N)cc1 (stereo not given) | 1.56 | 1.35 | 1.4 | 0.898 (inactive) | 1.16 | 1.3 | 0.832 | 1.05 | 0.311 | 0.958 | 1.22 | -0.15 | 0.588 | 2.68 | 1.27 | 0.24 | 0.333 | 2.26 | 3.02 | 1.94
NC(=O)NCC#Cc1ccc2c(c1)[C@]1(C(=O)N2)[C@H](C(=O)N2CCCCCCC2)[C@H]2C(=O)O[C@H](c3ccccc3)[C@H](c3ccccc3)N2[C@@H]1c1ccccc1OCCO | 1.82 | 2.98 | 1.66 | 0.0838 (inactive) | 1.39 | 1.38 | 1.7 | 1.71 | 2.26 | 1.86 | 1.37 | -1.54 | 1.46 | 2.99 | 1.69 | 1.31 | 2.38 | 2.29 | 5.01 | 2.63
